# Bioassay records: PubChem BioAssay, National Center for Advancing Translational Sciences (NCATS)
# The list is not random: actives were taken first. Their share in the collection is about 8.8%.
# IL-1B inflam inh: blocks inflammasome-driven IL-1 beta release. THP-1 LPS/ATP IL-1B secretion, AlphaLISA, 16 h; active compounds read low. activity change, % at 57.5 µM. 4.7% of 360,000 active. AID 743279; in the data active means activity change below about -50%; inconclusive means mostly about -30% to -49%
#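 THP-1 cells pretreated 1 hr with compounds (up to 57.5 uM final), then stimulated with LPS (250 ng/mL final) plus ATP (1.25 mM final); secreted IL-1B measured by AlphaLISA after 16 hr, decreased signal indicating inhibition.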
# KB-3-1 tox: kills parental KB-3-1 adenocarcinoma cells. KB-3-1 viability, CellTiter-Glo ATP luminescence, 72 h. Potency, µM (top dose mostly 46.1 µM), actives largely listed as cytotoxic. 1.4% of 400,000 active. AID 1347075; further: potency means the concentration at half of the fitted maximal effect; nearly all actives have a fitted effect of over 60% in size
#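 Viability of parental KB-3-1 cells, measured by CellTiter-Glo luminescence, followed a 72 h incubation at 37 °C with pinned compounds in phenol-red-free DMEM containing 10% FBS.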
# HT1080 IDH1KD tx: HT-1080 IDH1 knockdown cell toxicity (counter line); HT-1080 IDH1 knockdown viability, ATP luminescence, 48 h; Potency, µM (doses to about 46.1 µM), inactives show at the top dose activity, negative = toxicity, usual class: cytotoxic; 2% of 360,000 active;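 further: potency means the concentration at half of the fitted maximal effect; 0% = DMSO wells and -100% = cell-free medium wells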
#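 Assay cells: HT-1080 with IDH1 knockdown, 750 per well, RPMI/5% FBS. Exposure: 48 h at 37 °C following 2 h pre-incubation. Read: CellTiter-Glo luminescence; fitted concentration-response, curve class assigned.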
# KB-V1 cytotox: KB-V1 MDR subline cytotoxicity; KB-V1 MDR cells viability, CellTiter-Glo, 72 h; Potency, µM (doses to about 46.1 µM), actives largely listed as cytotoxic; 3.4% of 400,000 active; further: potency means the concentration at half of the fitted maximal effect; nearly all actives have a fitted effect of over 60% in size
#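 Readout: CellTiter-Glo luminescence, 10 min after addition. Cells: KB-V1 MDR subline, 72 h at 37 degrees C with compound. Analysis: corrected, normalized data fitted to concentration-effect curves.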
# HT1080NT lethal: kills 2HG-producing HT-1080-NT fibrosarcoma cells; HT-1080-NT fibrosarcoma viability, CellTiter-Glo ATP luminescence, 48 h; Potency, µM (titrated, usually from 46.1 µM), inactives show at the top dose activity, negative = less viability, most hits filed as cytotoxic; 1.6% of 360,000 active; AID 686970;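 further: NT is the 2HG producing partner of a matched IDH1 knockdown line; potency means the concentration at half of the fitted maximal effect; 0% = DMSO-treated cells and -100% = media-only wells without cells; nearly all actives have a fitted effect of over 55% in size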
#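 Fibrosarcoma NT cells, 750 per well in 5% FBS RPMI, were exposed to compound for 48 hours. Viability: CellTiter-Glo luminescence.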
# The depositor's hits bear a star; i = inactive; ? = inconclusive; nt = no result given; [ ] = dose if it differs, or a comment. Unless noted, the call rests on the fitted dose curve; in most records, active means well fitted curve in the direction sought with a large enough effect; inconclusive means small, poorly fitted or top-dose-only effect, or another doubt; inactive means no such curve, though single readings can be large; an effect the other way counts as inactive or inconclusive. Unless noted, on the % scale 0 is the no-effect control and ±100 the full control effect.
SMILES,IL-1B inflam inh,KB-3-1 tox,HT1080 IDH1KD tx,KB-V1 cytotox,HT1080NT lethal
CCn1cc2nc(SCC(=O)Nc3ccc(OC)cc3OC)n(Cc3ccc(OC)cc3)c(=O)c2n1,6,?,5.2µM*,?,3.7µM*
O=c1[nH]c(=S)[nH]c2c1C(c1cccc(C(F)(F)F)c1)OC(CCc1ccccc1)C2 (stereo not drawn),4,i,?,i,?
O=C(NCc1ccc(F)cc1)c1cnc(Cl)c(Cl)c1,-79*,i,10%,i,7%
O=C(Nc1ccc(NC(=O)C2CC2)cc1)c1cccs1,?,i,0%,i,-13%
COCCN1CCN(C(=O)c2ccc3nc(Cc4ccc(OC)c(OC)c4)oc3c2)CC1,i,4.6µM*,-10%,?,7.3µM*
Cc1ccccc1N1C(=O)C(Oc2ccc(Cl)cc2)C1CNCCCOC(C)C (stereo not drawn),-91*,i,16µM*,i,16µM*
COc1ccc(N2CCN(C(=O)CN=C3NS(=O)(=O)C(c4ccc(C)cc4)=C3C)CC2)cc1,-2,i,2%,3.7µM*,11%
Oc1cc2c(cc1C(c1ccc(Cl)c(Cl)c1)N1CCCC1)OCO2 (stereo not drawn),-99*,i,?,i,?
O=C1N(C2CCCC2)C[C@@H]2C[C@@H](c3cccn3-c3nccs3)N3CCC[C@@]123,-79*,i,-3%,i,1%
Cc1cc(=O)[nH]c(N/N=C/c2ccccc2Cl)n1,-14,i,0%,i,10%
CCOC(=O)c1cc2cc([N+](=O)[O-])ccc2oc1=O,-6,i,-2%,i,16%
Cc1noc(C)c1CSCC(=O)OCC(=O)Nc1ccc(OC(F)(F)F)cc1,16,i,8%,i,-1%
COc1ccc(C(=O)NNC(=O)c2ccc(F)c(S(=O)(=O)N3CCOCC3)c2)cc1,19,i,0%,i,-5%
CCOC(=O)Nc1sc2c(c1C#N)CCCC2,-12,i,-13%,i,-3%
CC(NC(=O)c1nn(C)c(=O)c2ccccc12)c1ccccc1 (stereo not drawn),18,i,1%,21µM*,5%
COC(=O)c1ccc(CN2CCc3ccc(NC(=O)c4ccncc4)cc3C2)cc1,-11,?,0%,13µM*,-1%
Cc1cc(Br)ccc1NC(=O)CN(C)C(=O)CSC(=S)N1CCCC1,20,i,-1%,13µM*,-2%
Cc1nn(-c2ccccc2)c2sc(C(=O)Nc3ccc(Br)cc3)cc12,nt,i,nt,i,nt
CC(C)OC(=O)CSc1nnc(COc2ccc([N+](=O)[O-])cc2)n1C,-98*,i,-1%,i,-1%
O=C1/C(=C/Nc2ccc3c(c2)OCO3)CCc2ccccc21,-2,?,?,23µM*,?
Cc1ccc(-c2nnc(SCC(=O)N(CC(C)C)c3c(N)n(Cc4ccccc4)c(=O)[nH]c3=O)n2N)cc1,-9,i,-3%,?,-3%
Cc1nn(C)cc1[C@@H]1C[C@H]2CN(Cc3cccc(Cl)c3)C(=O)[C@]23CCCN13,-14,i,-7%,i,-7%
Cc1ccc2c(c1)/C(=N/OS(=O)(=O)c1ccccc1)CCS2,18,i,5%,?,1%
CN(c1cccc(Cl)c1)S(=O)(=O)c1cccc(C(=O)NC2=NCCS2)c1,-1,23µM*,?,21µM*,?
CCOc1ccc(S(=O)(=O)n2cc(-c3ccccc3)c(N)n2)cc1,5,i,-24%,i,-13%[9.24 µM]
SMILES,IL-1B inflam inh,KB-3-1 tox,HT1080 IDH1KD tx,KB-V1 cytotox,HT1080NT lethal
Cc1cccc(N2CCN(C3=NC(=O)C(Cc4ccccc4)S3)CC2)c1 (stereo not drawn),-4,i,2%,?,-2%
COc1ccc(N(C)S(=O)(=O)c2cccc(C(=O)Nc3nnc(C)s3)c2)cc1,0,i,1%,i,1%[9.24 µM]
O=C(Oc1c(Cl)cc(Cl)c2cccnc12)c1cccs1,48,?,21µM*,?,21µM*
COC(=O)[C@]1(C)CCC[C@@]2(C)C3CC[C@@]4(C)C[C@]3(CCC21)CC(=O)N4 (stereo partly drawn),11,i,10%,i,5%
O=C(O)c1ccc(SCc2ccccc2)nc1,-8,i,-10%,i,-10%
Cc1ccc2cccc(OCCOCCOc3ccccc3Br)c2n1,-3,i,-4%,?,3%
CC(C)C(=O)Nc1nc(-c2ccc(S(=O)(=O)N3CCOCC3)cc2)cs1,-5,nt,-7%,nt,0%
O=C(CSc1nc(N2CCCCC2)nc(N2CCCCC2)n1)N1CCN(c2ccccc2)CC1,-13,?,-11%,16µM*,-13%
O=C1c2cccc(OCC(=O)N3N=C(c4cccs4)CC3c3ccc(F)cc3)c2CCN1Cc1cccnc1 (stereo not drawn),-6,i,-30%,21µM*,-22%
Cc1ccc2[nH]cc(C(O)c3c[nH]c4ccc(C)cc34)c2c1,nt,i,nt,i,nt
CC(C)c1ccc(NC(=O)C(c2ccc3c(c2)OCO3)N2CCCCC2)cc1 (stereo not drawn),0,i,-8%,?,-10%
CCOC(=O)[C@]12CCC=C1N(Cc1ccccc1)C(=O)[C@H](CC(=O)NCC13CC4CC(CC(C4)C1)C3)C2,-7,i,?,?,?
CS(=O)(=O)N1CCN(c2nnc(-c3ccccc3)c3ccccc23)CC1,-61*,i,-9%,i,0%
C=CCNc1nc(NCCOc2ccccc2Cl)c2sc(-c3ccccc3)cc2n1,-111*,?,?,?,18µM*
O=C(NCc1ccccc1Cl)C(=O)NCC1OCCCN1S(=O)(=O)c1cccs1 (stereo not drawn),i,i,13%,?,5%
C=CCN1C(=O)c2ccc(C(=O)OCC(=O)N3CCN(c4ccccc4)CC3)cc2C1=O,16,i,-4%,i,-3%
C(=C\c1ccnc2ccccc12)/c1cccs1,nt,i,nt,?,nt
O=C(CC1CCCC1)Nc1ccc(Br)cc1,-56*,i,-15%,i,1%
Cc1ccc(NC2=CC(=O)CC(C)(C)C2)cc1C,-11,i,2%,16µM*,-3%
COc1cc2c(=O)n(CCCC(=O)NCC3CCCO3)c(=O)n(CC(=O)c3ccc(F)cc3)c2cc1OC (stereo not drawn),12,i,5%,i,3%
C=CCC[C@H](Cc1ccc(F)cc1)C(=O)OC[C@H](Cc1c[nH]c2ccccc12)NC(=O)[C@H](CC=C)CC(=O)NCCO,?,i,-7%,i,-15%
CN(C)CCCNc1nc2cc(-c3ccc4c(ccn4C)c3)sc2c(=O)n1C,-28,i,?,i,?
CC1CCc2c(sc(NC(=O)c3cccs3)c2C(=O)O)C1 (stereo not drawn),?,10µM*,?,i,?
O=C(Nc1ccccc1Cl)Nc1ccccc1Cl,7,i,19%,i,-19%
CCOc1ccc(CCN2C(=S)N([C@@H](Cc3ccccc3)CN3CCC[C@@H]3CN3C(=S)NC[C@@H]3Cc3ccc(O)cc3)C[C@@H]2CC(C)C)cc1,-20,i,-19%,i,-16%
